# This is one part of the list. The true hit rate is not given.
# B1: HC1547 (peptide)
# chain: CAPPQPEYDLAGNASASA
# B2: FS-1874 (peptide)
# chain: CAVQARDLGPAGNASASA
# B3: HC2260 (peptide)
# chain: CAEVVTSTWCAGNASASA
# B4: FS-2104 (peptide)
# chain: CARVRRAAAEAGNASASA
# B5: FS-2843 (peptide)
# chain: CARVRRRLDLAGNASASA
# B6: HC1408 (peptide)
# chain: CAASKVKANLAGNASASA
# B7: FS-2918 (peptide)
# chain: CARETRYVELAGNASASA
# B8: FS-1338 (peptide)
# chain: CAHKKRSARDAGNASASA
# B9: FS-186 (peptide)
# chain: CARETRSARDAGNASASA
# B10: FS-1699 (peptide)
# chain: CARETRSFTKAGNASASA
# B11: HC564 (peptide)
# chain: CAAYALDTEVAGNASASA
# B12: HC1743 (peptide)
# chain: CAMEECSQALAGNASASA
# B13: FS-3108 (peptide)
# chain: CARTKRSSTTAGNASASA
# B14: FS-1841 (peptide)
# chain: CARTKKSSVQAGNASASA
# B15: FS-2877 (peptide)
# chain: CAPSKRGNSTAGNASASA
# B16: FS-2828 (peptide)
# chain: CARTKRGWMWAGNASASA
# B17: FS-2385 (peptide)
# chain: CARTRRSWVWAGNASASA
# B18: FS-2880 (peptide)
# chain: CARACRGVTTAGNASASA
# B19: HC2298 (peptide)
# chain: CADTEVVTSTAGNASASA
# B20: FS-2468 (peptide)
# chain: CARTRRISQTAGNASASA
# B21: FS-2613 (peptide)
# chain: CARTKRSWVWAGNASASA
# B22: FS-2827 (peptide)
# chain: CARTKRFSHTAGNASASA
# B23: FS-2829 (peptide)
# chain: CARTKRHRSTAGNASASA
# B24: HC1678 (peptide)
# chain: CATEECSQHLAGNASASA
# B25: HC97 (peptide)
# chain: CAVVCYSMSYAGNASASA
# B26: HC128 (peptide)
# chain: CAEVVMSTWVAGNASASA
# B27: FS-1089 (peptide)
# chain: CASRYRFIRSAGNASASA
# B28: FS-920 (peptide)
# chain: CATPEDFVRSAGNASASA
# B29: FS-1090 (peptide)
# chain: CASRYRFVRSAGNASASA
# B30: FS-772 (peptide)
# chain: CAFRIRTIRSAGNASASA
# B31: HC1987 (peptide)
# chain: CAFVCCSMSYAGNASASA
# B32: HC2245 (peptide)
# chain: CAEVVTSTWLAGNASASA
# B33: HC1014 (peptide)
# chain: CAEMEECSQHAGNASASA
# B34: FS-2742 (peptide)
# chain: CARPRREAPFAGNASASA
# B35: FS-2744 (peptide)
# chain: CARPRRMTPFAGNASASA
# B36: HC1228 (peptide)
# chain: CAPPCKPLLRAGNASASA
# B37: HC2197 (peptide)
# chain: CAEVSTSTWVAGNASASA
# B38: HC1868 (peptide)
# chain: CATTWCSGSWAGNASASA
# B39: HC2056 (peptide)
# chain: CAVVCCSGSYAGNASASA
# B40: FS-1241 (peptide)
# chain: CAPKGRGKRRAGNASASA
# B41: FS-894 (peptide)
# chain: CAVTSRSFRTAGNASASA
# B42: FS-41 (peptide)
# chain: CAKKGRGKRTAGNASASA
# B43: FS-353 (peptide)
# chain: CALNGREHRSAGNASASA
# B44: FS-935 (peptide)
# chain: CAKKGRNRRTAGNASASA
# B45: FS-134 (peptide)
# chain: CALNGRCRRTAGNASASA
# Molecular target: furin, P09958
# Experiment: furin cleavage Z-score vs untreated control; higher = more cleavage, active = 3.5 or more, inactive = 1 or less, 8 variable residues between constant flanks
# Method in brief: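 Sequencing of released DNA, tagged with adapters by PCR, gave read counts used as abundance. That DNA was freed when purified furin cut N-terminally bead-bound 8-mer peptides fused to a cDNA oligonucleotide, in 0.01 ml reactions at 1:10 enzyme:substrate in 50 mM HEPES pH 7.5 with CaCl2 and NaCl, lasting 7.5, 15 or 30 min. The cleavage Z-score was the lowess-adjusted log count versus furin-free reactions, scaled by median absolute deviation.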
# Chain of furin, P09958 (P09958 whole entry): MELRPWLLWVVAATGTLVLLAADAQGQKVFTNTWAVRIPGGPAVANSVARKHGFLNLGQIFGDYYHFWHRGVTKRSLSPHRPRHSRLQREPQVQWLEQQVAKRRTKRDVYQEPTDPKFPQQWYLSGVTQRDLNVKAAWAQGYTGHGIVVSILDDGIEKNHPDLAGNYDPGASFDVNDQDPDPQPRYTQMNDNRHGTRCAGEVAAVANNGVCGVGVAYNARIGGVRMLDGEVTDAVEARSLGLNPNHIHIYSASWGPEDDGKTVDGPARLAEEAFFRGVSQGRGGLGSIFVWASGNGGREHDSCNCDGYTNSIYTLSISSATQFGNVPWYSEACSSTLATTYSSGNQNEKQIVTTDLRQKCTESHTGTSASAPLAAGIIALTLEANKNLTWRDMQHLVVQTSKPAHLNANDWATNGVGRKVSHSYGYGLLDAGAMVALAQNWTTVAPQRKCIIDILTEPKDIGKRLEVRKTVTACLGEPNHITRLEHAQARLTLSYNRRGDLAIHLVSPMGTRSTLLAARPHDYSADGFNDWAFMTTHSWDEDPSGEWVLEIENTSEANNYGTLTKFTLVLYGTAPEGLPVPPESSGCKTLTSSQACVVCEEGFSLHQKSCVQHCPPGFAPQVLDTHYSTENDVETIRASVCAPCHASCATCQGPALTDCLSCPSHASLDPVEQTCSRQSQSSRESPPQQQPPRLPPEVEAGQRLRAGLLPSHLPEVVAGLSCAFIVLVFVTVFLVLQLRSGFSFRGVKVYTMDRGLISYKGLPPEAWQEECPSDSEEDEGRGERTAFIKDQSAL
Sequence,furin cleavage Z-score (7.5 min),furin cleavage Z-score (15 min),furin cleavage Z-score (30 min)
B1,-0.102 (inactive),2.02,-0.964 (inactive)
B2,-2.04 (inactive),-0.417 (inactive),-1.57 (inactive)
B3,-0.517 (inactive),2.75,0.14 (inactive)
B4,12.4 (active),11.6 (active),8.72 (active)
B5,2.08,5.18 (active),6.19 (active)
B6,2.23,1.5,-1.01 (inactive)
B7,0.274 (inactive),0.951 (inactive),1.86
B8,9.15 (active),11 (active),8.17 (active)
B9,4.31 (active),4.67 (active),5.64 (active)
B10,-0.268 (inactive),-1.13 (inactive),0.163 (inactive)
B11,-0.288 (inactive),-0.347 (inactive),0.258 (inactive)
B12,1.12,0.147 (inactive),0.968 (inactive)
B13,6.96 (active),8.23 (active),7.55 (active)
B14,0.0621 (inactive),-0.697 (inactive),-0.462 (inactive)
B15,-0.745 (inactive),-0.0005 (inactive),0.164 (inactive)
B16,-0.833 (inactive),1.19,3.46
B17,0.299 (inactive),-0.875 (inactive),3.19
B18,0.00727 (inactive),-0.299 (inactive),0.871 (inactive)
B19,-0.856 (inactive),-0.105 (inactive),-0.202 (inactive)
B20,-0.0765 (inactive),0.134 (inactive),0.486 (inactive)
B21,2.5,3.65 (active),6.25 (active)
B22,1.99,3.53 (active),5.48 (active)
B23,2.1,4.17 (active),5.45 (active)

Sequence,furin cleavage Z-score (7.5 min),furin cleavage Z-score (15 min),furin cleavage Z-score (30 min)
B24,-0.115 (inactive),0.32 (inactive),0.469 (inactive)
B25,-0.487 (inactive),-0.359 (inactive),1.4
B26,-0.73 (inactive),-0.446 (inactive),-0.0354 (inactive)
B27,9.42 (active),10.5 (active),7.95 (active)
B28,-0.0484 (inactive),-0.138 (inactive),-0.221 (inactive)
B29,10.3 (active),8.88 (active),7.53 (active)
B30,12.7 (active),13.4 (active),9.8 (active)
B31,1.81,-0.389 (inactive),-0.812 (inactive)
B32,0.791 (inactive),0.0846 (inactive),0.0471 (inactive)
B33,-0.42 (inactive),0.366 (inactive),1.51
B34,9.78 (active),10.3 (active),8.49 (active)
B35,2.59,4.44 (active),4.82 (active)
B36,0.659 (inactive),0.392 (inactive),0.118 (inactive)
B37,-0.613 (inactive),0.268 (inactive),-1.55 (inactive)
B38,-0.625 (inactive),-0.0771 (inactive),-0.259 (inactive)
B39,-1.92 (inactive),-0.697 (inactive),-1.32 (inactive)
B40,3.48,3.42,4.16 (active)
B41,1.05,-0.0745 (inactive),-0.661 (inactive)
B42,6.83 (active),9.38 (active),6.62 (active)
B43,0.641 (inactive),-0.584 (inactive),-0.522 (inactive)
B44,9.29 (active),8.34 (active),7.42 (active)
B45,6.57 (active),6.93 (active),8.18 (active)
